Assay [1] in a line: qHTS assay to identify small molecule antagonists of the glucocorticoid receptor (GR) signaling pathway - cell viability counter screen (AID 720693). Further: nearly all actives have a fitted effect of over 55% in size. Further: potency means the concentration at half of the fitted maximal effect.
Assay [2] is described as follows: qHTS assay for identifying genotoxic compounds that show differential cytotoxicity against isogenic chicken DT40 cell lines with known DNA damage response pathways - wild type cell line (AID 743012). Further: nearly all actives have a fitted effect of over 60% in size. Further: potency means the concentration at half of the fitted maximal effect. The gist of the method:
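Cytotoxicity in repair-proficient parental chicken DT40 cells serves as the comparator for Rad54/Ku70- and Rev3-deficient lines. Cells were exposed to compounds for 40 h at 37 C/5% CO2, and ATP-based luminescence (CellTiter-Glo) measured viability.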

The nature of assay [3]: qHTS assay for identifying genotoxic compounds that show differential cytotoxicity against isogenic chicken DT40 cell lines with known DNA damage response pathways - Rev3 mutant cell line (AID 743014). Further: nearly all actives have a fitted effect of over 55% in size. Further: potency means the concentration at half of the fitted maximal effect.
A short description of assay [4]: qHTS assay for identifying genotoxic compounds that show differential cytotoxicity against isogenic chicken DT40 cell lines with known DNA damage response pathways - Rad54/Ku70 mutant cell line (AID 743015). Further: nearly all actives have a fitted effect of over 60% in size. Further: potency means the concentration at half of the fitted maximal effect.
Assay [5] in a line: qHTS assay to identify small molecule antagonists of the androgen receptor (AR) signaling pathway - cell viability counter screen (AID 743033; further: nearly all actives have a fitted effect of over 45% in size; further: potency means the concentration at half of the fitted maximal effect).
Assay [6] can be described thus: qHTS assay to identify small molecule antagonists of the androgen receptor (AR) signaling pathway using the MDA cell line - cell viability counter screen (AID 743041; further: nearly all actives have a fitted effect of over 45% in size). In a few lines:
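Cytotoxicity counter screen: MDA-kb2 AR-luc cells, compound + R1881, 16 h, 37C, 0% CO2; CellTiter-Fluor added at 15.5 h, fluorescence read after 30 min.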

In assay [7] the target is Androgen receptor (Homo sapiens) (UniProt P10275). In words: qHTS assay to identify small molecule antagonists of the androgen receptor (AR) signaling pathway (AID 743035; active means well fitted inhibition curve with a large enough effect in the signal ratio in the repeat runs, not every such curve was filed as active; the % refers to the signal ratio; further: potency means the concentration at half of the fitted maximal effect). In a few lines:
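Steps: seed AR-UAS-bla GripTite HEK293 cells, incubate 4 h at 37C; pin in test compound, then add agonist R1881; incubate 16 h at 37C; add LiveBLAzer B/G FRET substrate, 2 h at room temperature; read fluorescence.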

For assay [8] the target is unchanged. The experiment in a line: qHTS assay to identify small molecule agonists of the androgen receptor (AR) signaling pathway (AID 743036; active means well fitted activation curve with a large enough effect in the signal ratio in the repeat runs, with a control signal flat, not every such curve was filed as active; the % refers to the signal ratio). The gist of the method: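 AR-UAS-bla HEK293 cells, plated 4 h before dosing, were treated with compound for 16 h at 37C. beta-Lactamase reporter read after 2 h with LiveBLAzer B/G FRET substrate at room temperature.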
For assay [9] the target is unchanged. In words: qHTS assay to identify small molecule agonists of the androgen receptor (AR) signaling pathway using the MDA cell line (AID 743040; further: nearly all actives have a fitted effect of over 20% in size). The gist of the method:
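Luciferase read-out, ONE-Glo, 30 min RT. Cells: MDA-kb2 AR-luc, MMTV promoter with AR and GR response elements. Compound exposure 16 h, 37C, 0% CO2, after 5 h pre-incubation. qHTS agonist mode.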

For assay [10] the target is unchanged. In words: qHTS assay to identify small molecule antagonists of the androgen receptor (AR) signaling pathway using the MDA cell line (AID 743042; further: nearly all actives have a fitted effect of over 55% in size; further: potency means the concentration at half of the fitted maximal effect). In a few lines:
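MDA-kb2 breast carcinoma cells carrying MMTV-luciferase (AR/GR responsive) were co-treated with compounds and the agonist R1881 for 16 h at 37C. Inhibition read as ONE-Glo luminescence; CellTiter-Fluor fluorescence measured in parallel for cytotoxicity.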

Molecules are shown by their SMILES. Values joined by “and” are separate entries in the source; they are usually repeats but may differ in a detail not shown here. Equal entries are not always repeated. Inconclusive results are not listed. Some compounds were tested as several samples or in several runs, with calls that do not always agree. Active and inactive are the calls of the source. Unless noted, the call rests on the fitted dose curve; in most records, active means well fitted curve in the direction sought with a large enough effect in the repeat runs; inconclusive means weak or mixed curves; inactive means no such curve, though single readings can be large; an effect the other way counts as inactive or inconclusive. Starred links: 1 amine or outer side, 2 acyl side, 3 side chain; linkers in the order of their positions; H or OH if unused. Positions of bridges follow the written chain, without caps; N, C: chain ends. Non-standard residues stand in square brackets, D forms with d. Residues, ends and D or L forms follow the SMILES beside them. Chains are numbered I, II in the order given. Actinocin(9to1) = Cc1c2oc3c(C)ccc(C(=O)[*:1])c3nc-2c(C(=O)[*:2])c(N)c1=O; NMeV = CN[C@H](C(=O)O)C(C)C; Sar = CNCC(=O)O

Sequence of Androgen receptor (Homo sapiens) (P10275 whole entry, looked up): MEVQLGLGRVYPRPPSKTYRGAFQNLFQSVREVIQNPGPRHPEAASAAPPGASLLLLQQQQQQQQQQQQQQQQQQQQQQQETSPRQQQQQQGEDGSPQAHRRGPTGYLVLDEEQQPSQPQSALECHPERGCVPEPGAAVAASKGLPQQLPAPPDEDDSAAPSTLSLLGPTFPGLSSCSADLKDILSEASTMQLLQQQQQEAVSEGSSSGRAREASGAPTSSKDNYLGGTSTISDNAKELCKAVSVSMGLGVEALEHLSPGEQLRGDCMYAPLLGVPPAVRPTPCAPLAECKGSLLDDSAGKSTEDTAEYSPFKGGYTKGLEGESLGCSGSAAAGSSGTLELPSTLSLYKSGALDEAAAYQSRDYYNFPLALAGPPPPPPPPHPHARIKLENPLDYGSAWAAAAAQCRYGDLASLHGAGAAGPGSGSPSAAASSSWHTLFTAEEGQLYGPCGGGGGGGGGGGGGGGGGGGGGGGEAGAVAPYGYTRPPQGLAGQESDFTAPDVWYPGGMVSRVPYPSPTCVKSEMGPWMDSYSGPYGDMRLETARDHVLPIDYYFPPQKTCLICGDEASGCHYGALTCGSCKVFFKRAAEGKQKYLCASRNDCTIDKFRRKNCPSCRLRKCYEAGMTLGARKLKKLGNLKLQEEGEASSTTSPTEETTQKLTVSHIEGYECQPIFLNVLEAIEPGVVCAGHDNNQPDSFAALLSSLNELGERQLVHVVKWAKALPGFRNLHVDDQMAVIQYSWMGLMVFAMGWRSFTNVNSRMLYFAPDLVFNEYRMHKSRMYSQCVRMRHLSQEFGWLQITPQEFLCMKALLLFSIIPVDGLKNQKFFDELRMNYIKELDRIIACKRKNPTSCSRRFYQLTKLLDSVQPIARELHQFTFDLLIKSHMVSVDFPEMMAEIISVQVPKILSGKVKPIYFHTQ

As to `CC1=C(C=O)C(C)(C)CC=C1`, the Potency entry in assay [1], in assay [2], in [3], in [4], in assay [5] and in assay [6] was “inactive” each time.
As to `Cc1c2oc3c(C)ccc(C(=O)N[C@@H]4C(=O)N[C@H](C(C)C)C(=O)N5CCC[C@H]5C(=O)N(C)CC(=O)N(C)[C@@H](C(C)C)C(=O)O[C@@H]4C)c3nc-2c(C(=O)N[C@@H]2C(=O)N[C@H](C(C)C)C(=O)N3CCC[C@H]3C(=O)N(C)CC(=O)N(C)[C@@H](C(C)C)C(=O)O[C@@H]2C)c(N)c1=O` (I: T[dV]P[Sar][NMeV] / II: T[dV]P[Sar][NMeV]; ester I:1-I:C, II:1-II:C; linker I:N-II:N via Actinocin(9to1)), the Potency is 239 nM (active) and 9.5 nM (active) in assay [1]; 6.7 nM (active) and 1.1 nM (active) in [2]; 7.5 nM (active) and 0.7 nM (active) in assay [3]; 23.9 nM (active) and 1 nM (active) in assay [7]; 15 nM (active) and 4.2 nM (active) in assay [10]. Also, the Potency entry in assay [5] and in assay [8] was “inactive” in each case. For the same compound, the call in assay [9] was inactive.
Consider `Nc1cc(S(=O)(=O)O)cc2cc(S(=O)(=O)O)cc(O)c12`, for which the Potency entry in assay [1], in assay [2], in [5] and in [6] was “inactive” each time. In addition, the Potency result in assay [3] is “inactive and 24.3 µM (active)”; in [4], “inactive and 61.1 µM (active)”.
As to `Cc1cccc(O)c1C`, the Potency entry in [1], in [2], in assay [3], in [4], in assay [5] and in [6] was “inactive” each time.
As for `[Cl][In]([Cl])[Cl]`, the Potency result in [1], in [2], in assay [3], in [5] and in assay [6] was “inactive” each time.
Turning to `O=C1Nc2ccccc2C1(c1ccc(O)cc1)c1ccc(O)cc1`, the Potency result in [1] and in assay [5] was “inactive” each time. The Potency was 68.6 µM (active) in assay [2] and 61.1 µM (active) in assay [3].
As for `C=CC(=O)OCCCCCCCC`, the Potency entry in assay [1], in [2], in assay [3], in [4], in assay [5] and in assay [6] was “inactive” each time.
Regarding `CC(=O)CC(=O)Nc1ccc2[nH]c(=O)[nH]c2c1`, the Potency result in assay [1], in [2], in [3], in [5] and in [6] was “inactive” each time.
Take `CC(C)(C)NC(=O)[C@@H]1CN(Cc2cccnc2)CCN1C[C@@H](O)C[C@@H](Cc1ccccc1)C(=O)N[C@H]1c2ccccc2C[C@H]1O`: the Potency entry in assay [1], in [5] and in assay [6] was “inactive” throughout. Moreover, the Potency in assay [2] is 23.7 µM (active) and inactive; in assay [3], 23.7 µM (active) and inactive; in assay [4], 18.8 µM (active).
With `NCCCCCC(=O)O`, the Potency result in assay [1], in [2], in assay [5] and in assay [6] was “inactive” in each case.
Turning to `Cc1occc(=O)c1OC(=O)C(C)C`, the Potency result in [1], in assay [2], in assay [4], in assay [5] and in assay [6] was “inactive” throughout.
`CC(C)(C)c1ccccc1`: the Potency entry in [1], in assay [2], in assay [3], in [4], in assay [5] and in assay [6] was “inactive” throughout.
Turning to `CCN(CC)c1ccc2c(C)cc(=O)oc2c1`, the Potency result in assay [1] and in assay [5] was “inactive” throughout. The Potency in assay [2] was 30.9 µM (active) and inactive; in assay [3], 69.1 µM (active).
As for `COC(=O)/C=C/c1ccccc1`, the Potency result in assay [1], in assay [2], in assay [5] and in [6] was “inactive” each time.
As to `CCC(=O)/C=C/C1C(C)=CCCC1(C)C` (stereo unspecified), the Potency result in assay [1], in assay [2], in assay [3], in [5] and in assay [6] was “inactive” in each case. The Potency entry in assay [4] is “inactive and 61.1 µM (active)”.
For the compound `CCC(C)(Oc1ccc(C2(c3ccc(OC(C)(CC)C(=O)O)cc3)CCCCC2)cc1)C(=O)O` (stereo unspecified), the Potency result in assay [1], in assay [2], in assay [3], in assay [5], in [7] and in assay [8] was “inactive” each time. The Potency entry in assay [6] and in assay [10] was “inactive” throughout. Further, the call in assay [9] was inactive.
`CCCNC(C)C(=O)Nc1ccccc1C` (stereo unspecified): the Potency entry in assay [1], in [2], in assay [4], in assay [5] and in assay [6] was “inactive” each time.
Regarding `COc1nc(C)nc(Cl)c1NC1=NCCN1`, the Potency result in assay [1], in [2], in assay [3], in [5] and in assay [6] was “inactive” in each case.
Take `CCCCCCCCCCCCc1ccccc1O`: the Potency was 21.6 µM (active) and 21.9 µM (active) in [1]; 12 µM (active) and 30.6 µM (active) in assay [2]; 7.59 µM (active) and 24.3 µM (active) in [3]; 24.2 µM (active) and 38.9 µM (active) in assay [5]; 21.6 µM (active) in assay [7]; 54.5 µM (active) in assay [10]. The compound was classed as inactive in assay [9]. In [6], the Potency result was “inactive”.
For the compound `Cc1scc2c1N(C(=O)CN1CCN(C)CC1)c1ccccc1NC2=O`, the Potency result in [1], in assay [2], in assay [3], in [4], in assay [5] and in [6] was “inactive” each time.
For `CC(=O)O[C@]1(C(C)=O)CC[C@H]2[C@@H]3C[C@H](C)C4=CC(=O)CC[C@]4(C)[C@H]3CC[C@@]21C`, the Potency entry in assay [1] and in assay [6] was “inactive” each time. Further, the Potency in assay [2] is 5.31 µM (active); in [3], 3.76 µM (active) and 4.85 µM (active); in [4], 8.41 µM (active) and 21.7 µM (active).
As to `O=C(Oc1ccccc1)c1ccccc1O`, the Potency result in assay [1], in [2], in assay [3], in [5] and in assay [6] was “inactive” each time.
As to `CC(=O)C1=C(C)[C@@H]2C[C@@]3(C1)[C@H](C)CC[C@H]3C2(C)C`, the Potency entry in [1], in assay [2], in assay [3], in assay [4], in [5] and in assay [6] was “inactive” each time.
Regarding `NNCCc1ccccc1`, the Potency entry in assay [1], in assay [2], in assay [3], in assay [4], in [5] and in assay [6] was “inactive” throughout.

(Values after PubChem BioAssay (Tox21).)
